Measurements published in PubChem BioAssay AID1117291 (Broad Institute, 2014).
Measured potencies and affinities stand elsewhere. Inconclusive results are not listed. The source made the active and inactive calls.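 The calls were made as follows: active = compound whose fitted half-maximal potency lies at or below double its highest tested dose in every test; inconclusive = tests disagree, or a flat partial loss, or a poor fit; inactive = every test inactive.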

experiment: hepatoma cell viability loss – CellTiter-Glo luminescence, dry powder, set 20, cytotoxicity control, dose response (AID 1117291); conditions: HepG2 viability, CellTiter-Glo ATP luminescence, 72 h; series mostly up to 26 µM

Structure (SMILES) | outcome
CC(=O)N1CCN(C(=O)CNC(=O)Nc2ccc(C)cc2)CC1 | inactive
Cc1ccc(NC(=O)NC2(C(=O)N3CCN(c4ccccc4)CC3)CCCCC2)cc1 | inactive
COc1ccc(C(=O)Nc2cc(C(F)(F)F)ccc2N2CCCC2)cc1S(=O)(=O)O | inactive
Cc1ccc(NC(=O)NC2(C(=O)N3CCOCC3)CCCCC2)cc1 | inactive
COc1ccc(C2=NN(c3ccc(C(=O)O)cc3)C(c3ccc(OC)c(OC)c3)C2)cc1 (stereo unspecified) | inactive
Cn1cnc(S(=O)(=O)Nc2cc(C(F)(F)F)ccc2N2CCCCC2)c1 | inactive
